Our source for the composite z-score and z-score values is PubChem BioAssay.

In assay [1] the test system is Human papillomavirus type 1a protein E7 (residues 44-93). Nature of the assay: small molecules binding HPV E7 44-93 – biochemical, small-molecule microarray, residues 44-93, 635 nm fluorescence, primary screen (AID 1108).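 Further: E7 fragment applied at 1 µg/mL in TBST for 1 h at 4 C; score combines spot fluorescence with its signal to noise ratio.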 Conditions: fluorescence 635 nm, higher = more signal.
Assay [2] is described as follows: hepatitis C replication reporter changes, two-sided – Huh7 cells, luciferase reporter, HCV replication inhibitor project, primary screen (AID 1109).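 Further: huh7 hepatoma cells harbouring a luciferase neomycin HCV replicon reporter; luciferase luminescence as measure of HCV replicon replication; test concentration not given here.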 Conditions: Huh7 HCV replicon luciferase reporter, 48 h; higher = more signal.
In assay [3] the target is Left-right determination factor 2 (Homo sapiens) (UniProt O00292). Nature of the assay: small molecules binding LEFTY2 protein – biochemical, small-molecule microarray, 635 nm fluorescence scan, primary screen (AID 1110). To be noted: higher = more signal.
Sequence of Left-right determination factor 2 (Homo sapiens) (O00292 whole entry, looked up): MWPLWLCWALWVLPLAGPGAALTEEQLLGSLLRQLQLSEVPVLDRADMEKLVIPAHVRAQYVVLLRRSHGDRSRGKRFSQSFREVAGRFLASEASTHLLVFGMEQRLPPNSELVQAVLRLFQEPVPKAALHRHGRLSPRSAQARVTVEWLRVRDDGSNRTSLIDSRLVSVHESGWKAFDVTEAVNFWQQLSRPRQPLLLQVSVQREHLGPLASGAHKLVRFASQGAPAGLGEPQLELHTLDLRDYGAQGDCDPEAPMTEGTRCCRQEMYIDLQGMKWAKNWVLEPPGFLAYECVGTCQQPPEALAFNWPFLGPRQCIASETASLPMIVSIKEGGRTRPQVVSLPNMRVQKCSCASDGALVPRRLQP
Assay [4] addresses Calmodulin-1 (Homo sapiens) (UniProt P0DP23). Nature of the assay: small molecules binding calmodulin-1 with EGTA – biochemical, small-molecule microarray, Cy5-labelled CALM1, profiling panel (AID 1111).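 Further: labelled calmodulin applied in Tris saline Tween buffer holding calcium plus EGTA and DTT.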 To be noted: Cy5-CALM1 binding fluorescence, higher = more signal.
The target is the same in assay [5]. Nature of the assay: small molecules binding Ca-loaded calmodulin-1 – biochemical, small-molecule microarray, Cy5-labelled CALM1, plus calcium, artefact control for SMM control-protein annotation, profiling panel (AID 1112).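 Further: score merges spot fluorescence with signal to noise from triplicate slides.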 To be noted: Cy5-CALM1 binding fluorescence, higher = more signal.
Assay [6] in a line: probe aWnt5a binding to arrayed compounds – biochemical, biotinylated probe, 635/667 nm fluorescence, primary screen (AID 1113).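 Further: score merges 667 nm fluorescence intensity with signal-to-noise per printed feature.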 To be noted: small-molecule microarray, higher = more signal.
Assay [7] can be described thus: probe aShh binding to arrayed compounds – biochemical, biotinylated probe, 635/667 nm fluorescence, primary screen (AID 1114).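 Further: probe is biotin-labelled aShh protein from a stem cell growth factor screen; measures binding of labelled protein to compounds printed on the slide; score merges feature fluorescence at 667 nm with signal-to-noise.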 To be noted: small-molecule microarray, higher = more signal.
Assay [8] is described as follows: probe aNog binding to arrayed compounds – biochemical, biotinylated probe, 635/667 nm fluorescence, primary screen (AID 1115).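 Further: probe is biotinylated aNog protein used at 0.15 µg/mL for 1 h at 4 C; z-score combines 667 nm fluorescence of each spot with its signal to noise.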 Conditions: small-molecule microarray, higher = more signal.
Assay [9] concerns the target Torsin-1A-interacting protein 1 (Homo sapiens) (UniProt Q5JTV8). Nature of the assay: compound microarray binding of lysate hLAP1 – cell lysate, small-molecule microarray, COS7 lysate, 635/667 nm fluorescence, primary screen (AID 1116). Conditions: 635 nm fluorescence, higher = more signal.
Assay [10] deals with Alpha-bungarotoxin (Bungarus multicinctus) (UniProt P60615). Nature of the assay: compounds binding labelled alpha-BTX control protein – biochemical, small-molecule microarray, Alexa647 label, 635/667 nm fluorescence, artefact control for SMM control protein annotation, profiling panel (AID 1117). To be noted: alpha-BTX-A647 binding fluorescence, higher = more signal.
Sequence of Alpha-bungarotoxin (Bungarus multicinctus) (P60615 whole entry, looked up): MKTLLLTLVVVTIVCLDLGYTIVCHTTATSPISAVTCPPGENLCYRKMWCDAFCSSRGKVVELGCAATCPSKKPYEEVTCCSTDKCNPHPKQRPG

Sequence of Torsin-1A-interacting protein 1 (Homo sapiens) (Q5JTV8 whole entry, looked up): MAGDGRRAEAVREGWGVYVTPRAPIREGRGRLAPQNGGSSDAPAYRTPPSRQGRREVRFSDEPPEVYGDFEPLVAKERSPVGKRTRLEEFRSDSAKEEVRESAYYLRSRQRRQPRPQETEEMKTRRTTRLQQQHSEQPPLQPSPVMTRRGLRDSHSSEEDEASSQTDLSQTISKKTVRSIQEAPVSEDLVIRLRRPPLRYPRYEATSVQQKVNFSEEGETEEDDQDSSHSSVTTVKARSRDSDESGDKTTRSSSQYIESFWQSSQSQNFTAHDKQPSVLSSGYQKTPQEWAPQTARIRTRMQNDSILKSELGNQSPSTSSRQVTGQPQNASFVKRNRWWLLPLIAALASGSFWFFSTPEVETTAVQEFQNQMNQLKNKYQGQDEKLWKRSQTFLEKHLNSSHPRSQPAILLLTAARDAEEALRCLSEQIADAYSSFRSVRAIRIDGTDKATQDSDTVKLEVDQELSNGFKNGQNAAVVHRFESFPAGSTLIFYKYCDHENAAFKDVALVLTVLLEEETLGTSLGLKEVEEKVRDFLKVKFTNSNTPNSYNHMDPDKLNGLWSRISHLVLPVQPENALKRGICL

As to `C=C(C(=O)CC[C@H](OC(=O)c1ccccc1-c1ccccc1C(=O)O)c1cccc(OCCO)c1)C(C)C`, the composite z-score is -0.304 in assay [1]; -0.103 in assay [3]; -0.119 in assay [4]; -0.409 in assay [5]; -0.184 in assay [6]; -0.0605 in assay [7]. Further, the results for the composite z-score in [8], in assay [9] and in [10] were -0.1, -0.126 and 0.436, respectively. Also, the z-score in [2] was -1.73.

Turning to `O=C1C2C=CC(C(O)C3CC=CCC3)N(Nc3ccccc3)C2C(=O)N1c1ccccc1` (stereo not given), the composite z-score in assay [1] was 1.44; in [3] it was 0.0066; in assay [4] it was 1.08; in [5] it was -0.0425; in [6] it was -0.098; in [7], 0.128. The results for the composite z-score in [8], in assay [9] and in [10] were 0.821, 0.946 and 1.78, respectively. The same compound displayed a z-score in assay [2] of -0.463.

As for `CCCCC(CC)C(O)C1C=CC2C(=O)N(c3ccccc3)C(=O)C2N1Nc1ccc(C#N)cc1` (stereo not given), the composite z-score in assay [1] is 1.44; in assay [3] it was 0.111; in assay [4] it was 1.35; in assay [5], 0.467; in [6], 0.267; in assay [7] it was 0.348. For the same compound, the composite z-score is 1.97 in assay [8], 0.336 in assay [9] and 1.45 in assay [10]. For the same compound, the z-score in assay [2] is -0.67.

Turning to `C=CC[C@@H](OC(=O)Nc1ccc(SC)cc1)c1ccc(O)c(F)c1`, the composite z-score in assay [1] is -0.148; in assay [3], -0.28; in assay [4], -0.818; in assay [5], -0.776; in assay [6], -0.0991; in assay [7] it was 0.42. Moreover, the values for the composite z-score in [8], in assay [9] and in assay [10] were -0.036, 0.958 and 0.26, respectively. Further, the z-score in assay [2] amounted to 0.56.

Regarding `CCCCC(CC)C(O)C1C=CC2C(=O)N(C)C(=O)C2N1Nc1ccccc1` (stereo not given), the composite z-score is 1.4 in [1]; -0.303 in assay [3]; 1.29 in assay [4]; 0.583 in assay [5]; -0.0721 in assay [6]; 0.0181 in assay [7]. Further, the results for the composite z-score in [8], in assay [9] and in [10] were 0.558, 0.466 and 1.34, respectively. Also, the z-score in assay [2] was -0.813.

Consider `CCC#CCN(Cc1ccccc1Br)[C@H](/C=C/C1CC1)[C@@H](O)Cc1ccccc1`, for which the composite z-score in assay [1] was -1.04; in [3] it was -0.398; in assay [4], -0.414; in [5], -0.659; in assay [6], -0.197; in assay [7], -0.214. In addition, the composite z-score in assay [8] was -0.209; in assay [9], -0.675; in [10] it was -0.229. In assay [2], this compound returned a z-score of -2.19.

Regarding `CCCC[C@@H]1C[C@H]1[C@@H](NC(=O)c1cccs1)c1ccccc1C(F)(F)F`, the composite z-score in assay [1] is 1.39; in assay [3], -0.363; in [4], 1.72; in [5], 0.763; in [6], -0.001; in assay [7], 0.663. Moreover, the composite z-score came out at 1.52 in [8], 0.582 in [9] and 0.881 in assay [10]. The compound further showed a z-score in [2] of 0.758.

For `COCCOC(=O)N1C(=O)[C@@]2(c3cc(C#CCC(C(=O)OC)C(=O)OC)ccc31)[C@H](c1ccc(OCCO)cc1)N1[C@H](c3ccccc3)[C@H](c3ccccc3)OC(=O)[C@H]1[C@@H]2C(=O)N1CCc2cc(OC)c(OC)cc2C1`, the composite z-score in assay [1] is 1.42; in assay [3], 0.52; in assay [4], 1.01; in assay [5], 0.182; in [6], -0.072; in [7], 0.123. For the same compound, the composite z-score was determined as 0.353 in assay [8], 1.05 in [9] and 1.68 in [10]. In addition, in assay [2], the z-score is -0.919.

`COCCOC(=O)N1C(=O)[C@@]2(c3cc(C#CCCO)ccc31)[C@H](c1ccc(OCCO)cc1)N1[C@H](c3ccccc3)[C@H](c3ccccc3)OC(=O)[C@H]1[C@@H]2C(=O)Nc1nc2ccccc2s1`: the composite z-score is 0.281 in assay [1]; 0.95 in assay [3]; 0.751 in assay [4]; 0.682 in [5]; -0.0977 in assay [6]; 0.626 in assay [7]. Besides, the figures for the composite z-score in assay [8], in [9] and in assay [10] were 0.0947, 1.08 and 1.96, respectively. The z-score in assay [2] was -1.13.

For `C#CCN(Cc1ccccc1Br)[C@H](/C=C/c1ccccc1)[C@@H](O)Cc1ccccc1`, the composite z-score was 0.169 in [1]; -0.81 in assay [3]; -1.03 in [4]; 0.41 in assay [5]; -0.128 in assay [6]; -0.124 in assay [7]. In addition, the composite z-score in assay [8] is 0.0108; in assay [9], -0.354; in [10], 0.192. The same compound came in with a z-score in [2] of -1.42.

For `COCCOC(=O)N1C(=O)[C@@]2(c3cc(C#CC4(O)CCCCCC4)ccc31)[C@H](C(=O)Nc1nc3ccccc3s1)[C@H]1C(=O)O[C@H](c3ccccc3)[C@H](c3ccccc3)N1[C@@H]2c1ccc(O)cc1`, the composite z-score in [1] is 1.37; in assay [3], 1; in assay [4], 1.29; in assay [5], 0.102; in assay [6] it was -0.18; in assay [7], -0.0849. Besides, the composite z-score was -0.188 in [8], 0.286 in [9] and 1.1 in assay [10]. Moreover, in assay [2], the z-score is -0.895.

`CC#CCO[Si](C#Cc1ccccc1)(C(C)C)C(C)C`: the composite z-score in assay [1] is -2.07; in assay [3], -0.0764; in assay [4], -0.0874; in assay [5], 0.877; in [6], -0.224; in assay [7], -0.0769. The composite z-score was -0.281 in assay [8], -0.785 in assay [9] and -1.53 in assay [10]. Besides, in [2], the z-score came to 0.046.

For the compound `CO[C@H]1O[C@H](CO)[C@@H](OC(=O)Nc2ccc(Br)cc2)[C@@H]2OC(=O)[C@@H](Cc3ccccc3)C/C=C/C[C@H](Cc3ccccc3)C(=O)O[C@@H]12`, the composite z-score turned out to be 0.816 in assay [1]; 0.142 in assay [3]; 0.534 in assay [4]; 0.149 in assay [5]; 0.218 in [6]; 0.0483 in [7]. Besides, the values for the composite z-score in [8], in assay [9] and in assay [10] were 1.04, 0.325 and 0.804, respectively. In addition, the z-score in assay [2] is -3.75.

As for `CC1CC/C=C\[C@H]2OC34C=CCN(C(C)C)C(=O)[C@H]3N(CCO)C(=O)[C@@H]4C2C(=O)O1` (stereo not given in full), the composite z-score in [1] is -0.21; in assay [3], -1.6; in [4], -0.377; in assay [5], 0.0947; in [6] it was -0.202; in [7], 0.0062. In addition, the results for the composite z-score in assay [8], in assay [9] and in assay [10] were -0.0926, -0.241 and -1.22, respectively. In addition, the z-score in [2] was -0.566.

Consider `COCCOC(=O)N1C(=O)[C@@]2(c3ccccc31)[C@H](C(=O)NC[C@H](O)c1ccccc1)[C@H]1C(=O)O[C@H](c3ccccc3)[C@H](c3ccccc3)N1[C@@H]2c1ccc(O)cc1`, for which the composite z-score in assay [1] was 1.44; in [3], 0.768; in assay [4], 0.573; in assay [5], -0.522; in assay [6], -0.0072; in [7], 0.209. The composite z-score in [8] came to 0.39; in assay [9], 1.21; in assay [10] it was 1.78. This compound gave a z-score in assay [2] of -0.986.

`COc1ccc(CCNC(=O)[C@@H]2c3ccccc3C(=O)N(C3CCCCC3)[C@H]2c2ccc(CO)cc2)cc1`: the composite z-score is 1.48 in assay [1]; -0.306 in [3]; 0.112 in assay [4]; -0.184 in assay [5]; -0.0403 in assay [6]; 0.0098 in assay [7]. Moreover, the composite z-score in [8] was -0.402; in [9], -0.17; in assay [10] it was 0.371. The same compound had a z-score in assay [2] of -1.82.

In the case of `CCOC(=O)C[C@H]1[C@H](OC(=O)c2ccc(C(=O)c3ccccc3)cc2)[C@@H](NC(=O)CC(C)C)c2cc(OCCCO)ccc2N1C(=O)c1ccccc1`, the composite z-score in assay [1] is 1.3; in assay [3], 0.53; in assay [4], 0.735; in [5], -0.165; in assay [6], -0.0758; in [7], -0.167. Also, the composite z-score is -0.0927 in [8], 0.537 in assay [9] and 0.741 in assay [10]. In assay [2], this compound showed a z-score of -1.12.

As for `O=C(O)[C@@H]1[C@@H]2C(=O)N(c3ccccc3)C(=O)[C@@H]2C[C@@H]1Sc1ccccc1`, the composite z-score in assay [1] was -0.933; in [3], -0.603; in [4], 0.172; in assay [5], 0.474; in assay [6], 0.0676; in assay [7] it was 0.328. The composite z-score in assay [8] is -0.0554; in assay [9] it was 0.351; in assay [10] it was -0.909. In [2], this compound returned a z-score of 0.0105.
